Assay results as given in paper PMC5540273 (PLoS ONE, 2017).

What follows are molecules tested on CHEK1.
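Further: kd values determined as follow-up on hits from a single-replicate KINOMEscan panel screen.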

| Structure (SMILES) | Kd |
| --- | --- |
| COc1ccc(Nc2nccc(-c3ccc(NC(=O)c4cc5cc(F)ccc5[nH]4)cc3)n2)cc1 [GSK1229496] | > 10000 nM |
| COc1ccc(Nc2nccc(N3CCC(NC(=O)c4cc5ccccc5s4)C3)n2)cc1 (stereo not shown) [GSK1379738] | > 10000 nM |
| FC(F)(F)c1ccccc1-c1cc(-c2c[nH]nc2-c2ccccn2)ccn1 [GW679396] | > 10000 nM |
| Cc1ccccc1-c1cc(-c2c[nH]nc2-c2ccccn2)ccn1 [GW680061] | > 10000 nM |
| COc1cccc(C2=C(Nc3cc(Cl)c(O)c(Cl)c3)C(=O)NC2=O)c1 [SB-390767] | > 10000 nM |
| COC(=O)C(Cc1ccccc1)NC(=O)NC1CCN(c2ccnc(Nc3ccc(F)cc3)n2)C1 (stereo not shown) [GSK1379714] | > 10000 nM |
| CS(=O)(=O)CCNCc1nc(-c2ccc3ncnc(Nc4ccc(OCc5ccccc5)c(Cl)c4)c3c2)cs1.Cl [GW582764] | > 10000 nM |

Each molecule was assayed on CHEK2.

| Structure (SMILES) | Kd |
| --- | --- |
| CNc1cc(-c2ccc3c(N)n[nH]c3c2)nc(N)n1 [GSK2224810] | 2000 nM |
| COc1ccc(Nc2nccc(NCCNC(=O)Nc3cc(C)ccc3C)n2)cc1 [GSK1379899] | > 10000 nM |
| CC(C)c1cc(-c2ccc3c(N)n[nH]c3c2)nc(N)n1 [GSK2250882] | 320 nM |

These molecules were tested on CIT.

| Structure (SMILES) | Kd |
| --- | --- |
| COc1cccc(NC(=O)Nc2ccc(C)c(-c3ccc(C(=O)Nc4ccncc4)cc3)c2)c1 [GSK1398474] | 280 nM |
| Fc1ccc(-c2nc[nH]c2-c2ccncc2)cc1 [SB-217360] | 310 nM |
| Nc1nccc(-c2c(-c3ccc(F)cc3)ncn2C2CCN(Cc3ccccc3)CC2)n1 [SB-219980] | 130 nM |
| Cc1cccc2c(-c3ccncn3)c(-c3ccc(F)cc3)nn12 [GW515532] | 2500 nM |
| CC[C@@H]1CO[C@H](C(=O)Nc2ccccc2)CN1c1cc(-c2ccc3c(N)n[nH]c3c2)nc(NC)n1 [GSK2376236] | 200 nM |
| CNc1nc(-c2ccc3c(N)n[nH]c3c2)cc(N2C[C@@H](C(=O)Nc3ccccc3)CC[C@H]2C)n1 [GSK2298859] | 500 nM |
| Cl.Cl.Cl.N#Cc1ccc(CCNc2nccc(-c3cccc(CN4CCNCC4)c3)n2)cc1 [GSK2137462] | 8600 nM |
| Fc1ccc(-c2nc3n(c2-c2ccncc2)CCS3)cc1 [GI98581] | 760 nM |
| Cc1ccc(NC(=O)Nc2ccccc2)cc1-c1ccc(C(=O)Nc2ccncc2)cc1 [GSK1398471] | 540 nM |
| Fc1ccc(-c2nn3cccc(F)c3c2-c2ccncc2)cc1 [GW475620] | 310 nM |
| Cc1ccc(NC(=O)Nc2ccccc2F)cc1-c1ccc(C(=O)Nc2ccncc2)cc1 [GSK1398477] | 570 nM |
| Cc1ccc(NC(=O)Nc2ccc(Cl)cc2)cc1-c1ccc(C(=O)Nc2ccncc2)cc1 [GSK1398472] | 430 nM |

These molecules were tested on CLK1.

| Structure (SMILES) | Kd |
| --- | --- |
| CNc1cc(-c2ccc3c(N)n[nH]c3c2)nc(N)n1 [GSK2224810] | 330 nM |
| COc1ccc(CSc2nnc(-c3ccc4ncsc4c3)o2)cc1C(F)(F)F | 170 nM |
| Cc1cccc2c(-c3ccncn3)c(-c3ccc(F)cc3)nn12 [GW515532] | > 10000 nM |
| CNCc1ccc2nc(NC(=O)c3ccc(C(C)(C)C)cc3)cn2c1 | 7500 nM |
| COc1ccc(CSc2nnc(-c3ccc4nccn4c3)o2)cc1C(F)(F)F | 70 nM |

These molecules were tested on CLK2.

| Structure (SMILES) | Kd |
| --- | --- |
| COC(=O)c1cccc(NC(=O)NC2CCN(c3ccnc(Nc4ccc(OC)cc4)n3)C2)c1 (stereo not shown) [GSK1379746] | > 10000 nM |
| CNc1cc(-c2ccc3c(N)n[nH]c3c2)nc(N)n1 [GSK2224810] | 410 nM |
| COc1ccc(CSc2nnc(-c3ccc4nccn4c3)o2)cc1C(F)(F)F | 150 nM |
| Cc1ccc(NC(=O)c2ccc(Cl)cc2)cc1-c1ccc(C(=O)Nc2ccncc2)cc1 [GSK1398467] | > 10000 nM |
